Assay results: PubChem BioAssay (EPA / NIEHS)
Results filed as inconclusive are left out. Activity calls are given as the source filed them. How the source made its calls, unless noted: active means hit-call score of the fitted dose curve at least 0.9, where 1 is the maximum; inconclusive means response in the unintended direction; inactive means score below 0.9.

Tests used:
[1] = CCTE_Mundy_HCI_Cortical_Synap_Neur_Matur_NeuriteCount: CCTE's Synaptogenesis and Neurite Maturation Assay in rat cortical cells for Neurite Count, Mundy Lab (AID 2284222; active means hit-call score of the fitted dose curve at least 0.9, where 1 is the maximum; inactive means score below 0.9;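 further: exposure from day 7 to day 12 in vitro with readout at day 12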)
In short: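 Primary rat cortical cells were plated, treated with AraC at DIV 5, then exposed to chemicals from DIV 7 through DIV 12. After fixation and immunostaining for MAP2 and synaptophysin, imaging quantified neurites, with DMSO as the negative control.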

[2] = CCTE_Mundy_HCI_Cortical_Synap_Neur_Matur_CellBodySpotCount: CCTE's Synaptogenesis and Neurite Maturation Assay in rat cortical cells for Cell Body Spot Count, Mundy Lab (AID 2284223; active means hit-call score of the fitted dose curve at least 0.9, where 1 is the maximum; inactive means score below 0.9)
In short: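 Chemicals were applied to AraC-treated rat primary cortical cells at DIV 7 and measured at DIV 12. Fixed cells were labelled for MAP2, synaptophysin and nuclei, and high-content imaging gave cell body synaptophysin spot counts per neuron relative to DMSO.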

[3] = CCTE_Mundy_HCI_hNP1_Pro_ResponderAvgInten: CCTE's Proliferation Assay in human neuroprogenitor cells, Mundy Lab (AID 2284224);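 further: human neural progenitor cells hNP1 derived from WA09 embryonic stem cells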
In short: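 Proliferation read as average intensity of BrdU-positive cells, imaged at 26.25 h post-dosing: chemical exposure started after 40–44 h culture, BrdU during final 4 h, paraformaldehyde fixation. Positive-direction fit relative to DMSO.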

[4] = CCTE_Mundy_HCI_Cortical_NOG_NeuronCount: CCTE's Neurite Outgrowth Assay in rat cortical cells for Neuron Count, Mundy Lab (AID 2284236);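 further: neurons counted by imaging betaIII-tubulin and Hoechst stained cortical cells; cells exposed to compound for about 48 hours before fixation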
In short: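 Read-out: neuron number by high-content imaging of betaIII-tubulin (Alexa Fluor-488) and Hoechst-labelled rat primary cortical cells.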

[5] = CCTE_Mundy_HCI_Cortical_NOG_BPCount: CCTE's Neurite Outgrowth Assay in rat cortical cells for Branch Point Count, Mundy Lab (AID 2284237; active means hit-call score of the fitted dose curve at least 0.9, where 1 is the maximum; inactive means score below 0.9)
In short: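 Measured 50.33 h after dosing, this morphology endpoint uses rat primary cortical cultures labelled for betaIII-tubulin. Branch points are quantified by high-content imaging, with DMSO as negative control and baseline.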

[6] = CCTE_Mundy_HCI_hNP1_Casp3_7: CCTE's Caspase-Glo 3/7 Assay in human neuroprogenitor cells for Apoptosis, Mundy Lab (AID 2284240; active means hit-call score of the fitted dose curve at least 0.9, where 1 is the maximum; inactive means score below 0.9)
In short: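 Luminescent caspase-3/7 readout, 26.5 h post-dose, in human neural progenitor cells from WA09 embryonic stem cells. Cells grew 40–44 h at 37 °C, 5% CO2 before chemical addition. Activity analysed as signal increase over DMSO baseline.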

[7] = CCTE_Mundy_HCI_hNP1_CellTiter: CCTE's Cell Titer-Glo 2 Assay in human neuroprogenitor cells for Viability, Mundy Lab (AID 2284241)
In short: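 Viability read as luminescent ATP content (CellTiter-Glo, 30 min room temperature) twenty-four hours after dosing, relative to DMSO. Cells: WA09-derived hNP1 neuroprogenitors on poly-L-ornithine/laminin, plated 40 to 44 hours before chemical.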

[8] = CCTE_Mundy_HCI_Cortical_Synap_Neur_Matur_NeuronCount: CCTE's Synaptogenesis and Neurite Maturation Assay in rat cortical cells for Neuron Count, Mundy Lab (AID 2284242)
In short: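 Rat cortical cultures; AraC DIV 5; chemical dosing + media change DIV 7 to DIV 12 (288.33 h readout). Fix, Hoechst, anti-MAP2/anti-synaptophysin immunostain; HCI neuron count vs DMSO baseline.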

[9] = IUF_NPC2c_oligodendrocyte_migration_120hr: Leibniz Research Institute for Environmental Medicine (IUF) 120-hour Neural Progenitor Cell Migration Assay for Oligodendrocyte Migration (NPC2c) (AID 2284297; active means hit-call score of the fitted dose curve at least 0.9, where 1 is the maximum; inactive means score below 0.9;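 further: O4-positive oligodendrocyte migration distance divided by radial glia migration distance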)
In short: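 Using fetal brain neural progenitor spheres differentiating in N2 medium at 37C, compounds were present for 120 h. Oligodendrocyte migration distance, normalized to radial glia migration, was measured from imaged O4 staining.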

[10] = IUF_NPC2a_radial_glia_migration_120hr: Leibniz Research Institute for Environmental Medicine (IUF) 120-hour Neural Progenitor Cell Migration Assay for Radial Glia Migration (NPC2a) (AID 2284298; active means hit-call score of the fitted dose curve at least 0.9, where 1 is the maximum; inactive means score below 0.9)
In short: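 Exposure of 0.3 mm primary hNPC spheres runs day 0 to 120 h with a half-volume medium change at day 3. Fixed cells get Hoechst staining; high-content analysis of nuclear positions yields radial glia migration distance per well, compared against DMSO controls.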

[11] = IUF_NPC2a_radial_glia_migration_72hr: Leibniz Research Institute for Environmental Medicine (IUF) 72-hour Neural Progenitor Cell Migration Assay for Radial Glia Migration (NPC2a) (AID 2284299; active means hit-call score of the fitted dose curve at least 0.9, where 1 is the maximum; inactive means score below 0.9)
In short: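 Readout: mean of four manual brightfield measurements of radial glia migration distance (um) at 72 h. hNPC spheres (0.3 mm) exposed to 7 compound concentrations plus solvent control on PDL/laminin, 37C, 5% CO2; activity fitted relative to DMSO.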

[12] = IUF_NPC2b_neuronal_migration_120hr: Leibniz Research Institute for Environmental Medicine (IUF) 120-hour Neural Progenitor Cell Migration Assay for Neuron Migration (NPC2b) (AID 2284300; active means hit-call score of the fitted dose curve at least 0.9, where 1 is the maximum; inactive means score below 0.9)
In short: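 Fetal human NPC spheres migrate on PDL/laminin during 120 h compound treatment; neuronal migration distance, glia-normalized, scored versus DMSO control.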

[13] = IUF_NPC3_neuronal_differentiation_120hr: Leibniz Research Institute for Environmental Medicine (IUF) 120-hour Neuronal Differentiation Assay (NPC3) (AID 2284301; active means hit-call score of the fitted dose curve at least 0.9, where 1 is the maximum; inactive means score below 0.9)
In short: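 hNPC spheres, PDL/laminin, DMEM/F12 3:1 + 1% N2, 37C, 5% CO2; 7 concentrations + solvent control, 5 d exposure, half-change day 3. Fix 120 h; TUBB3/Hoechst ICC, CNN neuron calling; % neurons vs nuclei, DMSO-normalized.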

[14] = IUF_NPC4_neurite_length_120hr: Leibniz Research Institute for Environmental Medicine (IUF) 120-hour Neuronal Morphology Assay for Neurite Length (NPC4) (AID 2284302; active means hit-call score of the fitted dose curve at least 0.9, where 1 is the maximum; inactive means score below 0.9)
In short: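 hNPC spheres (0.3 mm, fetal brain GW 16-19) on PDL/laminin, DMEM:F12 3:1 + 1% N2, 37C 5% CO2; 7 concs + solvent control, day 0-5, half medium change d3; fix 120 h, TUBB3 ICC, mean neurite length um vs DMSO.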

[15] = IUF_NPC5_oligodendrocyte_differentiation_120hr: Leibniz Research Institute for Environmental Medicine (IUF) 120-hour Oligodendrocyte Differentiation Assay (NPC5) (AID 2284304);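 further: primary human fetal neural progenitor spheres plated to migrate and differentiate; share of O4-positive cells among Hoechst nuclei found by CNN image analysis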
In short: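 After plating on poly-D-lysine/laminin, fetal-derived hNPC spheres differentiated for 120 h at 37C in compound-containing N2 medium, refreshed by half on day 3. O4 immunostaining over Hoechst nuclei in the migration zone gave oligodendrocyte percentage relative to DMSO.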

[16] = IUF_NPC4_neurite_area_120hr: Leibniz Research Institute for Environmental Medicine (IUF) 120-hour Neuronal Morphology Assay for Neurite Area (NPC4) (AID 2284305)
In short: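 hNPC spheres on PDL/laminin, N2 medium, 37C/5% CO2; dosed day 0, half-medium refresh day 3; fixed 120 h; TUBB3/Hoechst ICC, high-content imaging; neurite area = mean pixels per neuron (nuclei excluded); DMSO baseline, max 0.1%.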

[17] = IUF_NPC2-5_cytotoxicity_72hr: Cytotoxicity Assessment at 72 hours in the Leibniz Research Institute for Environmental Medicine (IUF) Neural Progenitor Cell Migration and Differentiation Assay for Cytotoxicity (NPC2-5) (AID 2284306);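 further: LDH release into supernatant measured by resorufin fluorescence marking membrane damage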
In short: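 hNPC spheres (0.3 mm), PDL/laminin, DMEM/F12 3:1 + 1% N2; cpd from d0, 7 concs + SC, DMSO max 0.1%; half-medium refresh d3. Readout: supernatant LDH via resorufin fluorescence (RFU), 72 h; gain-of-signal fit.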

[18] = IUF_NPC2-5_cytotoxicity_120hr: Cytotoxicity Assessment at 120 hours in the Leibniz Research Institute for Environmental Medicine (IUF) Neural Progenitor Cell Migration and Differentiation Assay (NPC2-5) (AID 2284307)
In short: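 Membrane-integrity loss is quantified by LDH in supernatant after five days of exposure of migrating, differentiating human fetal NPC spheres; seven serially diluted concentrations are tested with DMSO kept at or below 0.1%.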

[19] = IUF_NPC2-5_cell_number_120hr: Cell Number Assessment at 120 hours in the Leibniz Research Institute for Environmental Medicine (IUF) Neural Progenitor Cell Migration and Differentiation Assay (NPC2-5) (AID 2284308; active means hit-call score of the fitted dose curve at least 0.9, where 1 is the maximum; inactive means score below 0.9;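 further: count of Hoechst-stained nuclei in migration zone around plated human neural progenitor spheres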)
In short: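 Seven-point serial dilutions plus solvent control were applied to plated 0.3 mm hNPC spheres at differentiation start, with medium half-replaced at day 3. Nuclei positive for Hoechst in the migration zone were enumerated at 120 h.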

[20] = IUF_NPC2-5_viability_120hr: Viability Assessment at 120 hours in the Leibniz Research Institute for Environmental Medicine (IUF) Neural Progenitor Cell Migration and Differentiation Assay (NPC2-5) (AID 2284312; active means hit-call score of the fitted dose curve at least 0.9, where 1 is the maximum; inactive means score below 0.9)
In short: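 Human fetal neural progenitor spheres (0.3 mm) plated on poly-D-lysine/laminin in N2 differentiation medium, exposed 120 h with half-medium refresh at day 3. Viability by alamar blue resazurin fluorescence; 7 concentrations, DMSO max 0.1%.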

[21] = CCTE_Mundy_HCI_iCellGluta_NOG_NeuriteLength: CCTE's Neurite Outgrowth Assay in iCellGluta cells for Neurite Length, Mundy Lab (AID 2284318)
In short: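 Automated high-content imaging of betaIII-tubulin (Alexa Fluor-488) and Hoechst-stained cells gave neurite length, normalized to the DMSO baseline.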

[22] = IUF_NPC1_cytotoxicity_72hr: Cytotoxicity Assessment at 72 hours in the Leibniz Research Institute for Environmental Medicine (IUF) Neural Progenitor Cell Proliferation Assay (NPC1) (AID 2284332);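 further: rising LDH signal means more cytotoxicity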
In short: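 LDH in supernatant, resazurin→resorufin fluorescence (RFU), 72 h exposure, no re-dosing. Cells: primary hNPC spheres, one per well, EGF+FGF medium, 37C/5% CO2, pH 7.2-7.6. Fit: positive direction vs baseline and dynamic range.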

[23] = CCTE_Mundy_HCI_iCellGluta_NOG_NeuronCount: CCTE's Neurite Outgrowth Assay in iCellGluta cells for Neuron Count, Mundy Lab (AID 2284340);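 further: cells fixed about 48 h after compound addition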
In short: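 Neuron count read by automated high-content imaging of Hoechst 33342 and betaIII-tubulin/Alexa Fluor-488 labelling in human iPSC glutamatergic neurons. Activity fitted relative to DMSO.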

[24] = CCTE_Mundy_HCI_iCellGluta_NOG_NeuriteCount: CCTE's Neurite Outgrowth Assay in iCellGluta cells for Neurite Count, Mundy Lab (AID 2284342);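 further: chemical exposure about 48 hours starting 2 hours after plating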

Measured: outcome

CC(=O)N[C@@H](CC(=O)O)C(=O)O
inactive: all assays above
